# Data reported in PubChem BioAssay (EPA / NIEHS).
# Inconclusive results are not listed. Active and inactive are the calls of the source. Rule for the calls: active = hit-call score of the fitted dose curve at least 0.9, where 1 is the maximum; inconclusive = response in the unintended direction; inactive = score below 0.9.
# Assay: ATG_M_32_TRANS: Attagene TRANS-FACTORIAL HepG2 Assay for M32 Transcription Factor (Internal Marker) (AID 2282984)
# Conditions: HepG2 Attagene TRANS M32 internal marker reporter
# Description: ATG_TRANS is a cell-based, multiplexed-readout assay that uses HepG2, a human liver cell line, with measurements taken at 24 hours after chemical dosing in a 24-well plate.ATG_M_32_TRANS is one of 30 assay component(s) measured or calculated from the ATG_TRANS assay. It is designed to make measurements of mRNA induction, a form of inducible reporter, as detected with fluorescence intensity signals by Reverse transcription polymerase chain reaction (RT-PCR) and Capillary electrophoresis technology.Data from the assay component ATG_M_32_TRANS was analyzed into 1 assay endpoint. This assay endpoint, ATG_M_32_TRANS, was analyzed in the positive analysis fitting direction relative to DMSO as the negative control and baseline of activity. Using a type of inducible reporter, measures of mRNA for gain-of-signal activity can be used to understand the background control at the transcription factor-level as they relate to the gene . Furthermore, this assay endpoint can be referred to as a secondary readout, because this assay has produced multiple assay endpoints where this one serves a background control function. To generalize the intended target to other relatable targets, this assay endpoint is annotated to the background measurement intended target family, where the subfamily is internal marker.
# Human liver HepG2 cells are transiently transfected with multiple reporter transcription units (MRTUs) in 6-well plates using FuGene 6 reagent (Roche; 3 ml FuGene/1 mg DNA). The MRTU constructs are regulated by a cis-regulating element (promoter). […] A major difference between the CIS and TRANS system is that in CIS activities of endogenous TFs are measured, whereas the TRANS assay evaluates changes in activities of exogenous, chimeric NR-Gal4 proteins. […] At the end of 24 hour incubation, total RNA was isolated using TriZol reagent (Invitrogen). The isolated RNA is then reverse-transcribed using oligo(dT) primer and Mo-MLV reverse transcriptase (Invitrogen) with DNAse I (Ambion) treatment for 30 min. The one-tenth of the produced cDNA was amplified by PCR using Taq DNA polymerase (Invitrogen) and two reporter sequence-specific primers. The PCR products were fluorescently labeled by primer extension with 6-arboxyfluorescein (6-FAM) 5'-labeled reporter sequence-specific primer (2 min at 95 C, 20 s at 68 C and 10 min at 72 C) and these products were digested with 5U of HpaI (New England Biolabs) for 2h at 37 C. The fragments were purified using Qiaquick PCR columns (Qiagen), analyzed on an ABI 3130xL genetic analyzer (Applied Biosystems) with peak positions identified by using a set of X-rhodamine (ROX)-labeled MapMarker1000 molecular weight standards (BioVentures). The raw capillary electrophoresis data was processed using Attagraph software (Attagene).
row,SMILES,outcome
1,O=C(O)CCCC(=O)O,inactive
2,Cc1ccc(C)c(OCCCC(C)(C)C(=O)O)c1,inactive
3,CCCCCCCCCCCCCC(=O)OC(C)C,inactive
4,Nc1nc(N)nc(-c2ccccc2)n1,inactive
5,N#Cc1ccc(C2CCCc3cncn32)cc1 (stereo not given),inactive
6,CCCCOCCOCCOC(C)=O,inactive
7,CC(C)C(=O)OCCc1ccccc1,inactive
8,CC(C)=CCCC(C)=CC#N,inactive
9,CCOC(=O)C1=NN(c2ccc(Cl)cc2Cl)C(C)(C(=O)OCC)C1 (stereo not given),inactive
10,O=C(O[C@@H]1Cc2c(O)cc(O)cc2O[C@@H]1c1cc(O)c(O)c(O)c1)c1cc(O)c(O)c(O)c1,inactive
11,C=CCCCCCCCCO,inactive
12,CCOC(=O)OC(=O)OCC,inactive
13,CC(C)CCCCCOC(=O)CS,inactive
14,CC/C=C\CCOC(=O)c1ccccc1O,inactive
15,Cc1cccc(C(C)(C)C)c1O,inactive
16,CC(=O)c1ccccc1O,inactive
17,Cc1ccc2c(c1)CCCN2,inactive
18,O=C(C=Cc1ccccc1)OCCc1ccccc1,inactive
19,CC(=O)OCCc1ccccc1,inactive
20,CCN1CN(CC)CN(CC)C1,inactive

row,SMILES,outcome
1,CCCCC1C(=O)N(c2ccccc2)N(c2ccccc2)C1=O,inactive
2,CCC(C)c1ccccc1 (stereo not given),inactive
3,C=CCNCC=C,inactive
4,CC1(C)[C@@H]2CC[C@@]1(C)C(=O)C2,inactive
5,CCN(CC)c1cccc(C)c1,inactive
6,CC(=O)OCC=C(C)C,inactive
7,CCc1cccc(C)c1N(C(=O)CS(=O)(=O)O)C(C)COC (stereo not given),inactive
8,C1CNCCN1,inactive
9,CC1=CCC2CC1C2(C)C (stereo not given),inactive
10,NNS(=O)(=O)c1ccc(Oc2ccc(S(=O)(=O)NN)cc2)cc1,inactive
11,C=C(C)OC(C)=O,inactive
12,O=C(OCCc1ccccc1)c1ccccc1,inactive
13,COc1cc(C)ccc1O,inactive
14,C=Cc1ccc(OC(C)=O)cc1,inactive
15,O=C1CCCCCCCCCCC1,inactive
16,C=C(C)C(=O)OCCOC(=O)C(=C)C,inactive
17,C=C(C)C1CC=C(C)CC1 (stereo not given),inactive
18,O=C(Cl)c1ccc(C(=O)Cl)cc1,inactive
19,CC1=C(O)C(=O)C(C)O1 (stereo not given),inactive
20,CCCCNC(=S)NCCCC,inactive
